Laboratory results published in PubChem BioAssay AID2316 (Broad Institute, 2010).
The campaign covered roughly 29,000 compounds. Fewer than 10 were called active. How the calls were made is not given here. Not all results are given here.

Assay: reversal of PD-1 mediated T-cell inhibition, primary screen, luminescence, primary human CD4 T cells, PD-L1 beads (AID 2316);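 further: 0% = median vehicle wells and 100% = positive control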
Conditions: CellTiter-Glo 96 h, active compounds read high

Question: With O=C1OC(c2ccc(-c3ccccc3)cc2)=N/C1=C\c1ccco1 as the molecule, how does the activation read?
Answer: The activation was 1.56% (inactive).

Question: Which activation does the source give for C/C=C/c1ccc(OCCCSc2nc(C)cc(=O)[nH]2)c(OC)c1 here?
Answer: The activation was 2.94% (inactive).

Question: For C[C@H]1CN([C@@H](C)CO)C(=O)Cc2cc(NC(=O)Nc3ccc4c(c3)OCO4)ccc2O[C@H]1CN(C)Cc1ccc(C(=O)Nc2ccccc2N)cc1, which activation is on record?
Answer: Its activation is -2.39% (inactive).

Question: For C[C@@H]1CCCCO[C@@H](CN(C)C(=O)C2CCCCC2)[C@@H](C)CN([C@H](C)CO)C(=O)c2cc(NC(=O)c3ccccc3)ccc2O1, which activation is on record?
Answer: The activation was -1.83% (inactive).

Question: For N#Cc1cc2c(nc1SCC(=O)Nc1ccccc1C(F)(F)F)CCCCC2, which activation is on record?
Answer: The activation was 1.79% (inactive).

Question: For Cc1noc(C)c1NC(=O)Nc1cccc2c1O[C@@H](CN(C)C(=O)Nc1ccc(C(F)(F)F)cc1)[C@@H](C)CN([C@@H](C)CO)C2=O, which activation is on record?
Answer: Its activation is -0.0327% (inactive).

Question: For C[C@H](CO)N1C[C@H](C)[C@H](CN(C)S(C)(=O)=O)Oc2ccc(NC(=O)CCCN(C)C)cc2C1=O, which activation is on record?
Answer: The activation was 0.789% (inactive).

Question: With C[C@H](CO)N1C[C@H](C)[C@H](CN(C)CC2CCCCC2)Oc2ccc(NC(=O)CCCCCC(=O)Nc3ccccc3N)cc2CC1=O as the molecule, how does the activation read?
Answer: Its activation is -0.694% (inactive).

Question: Which activation does the source give for Cc1cccc(NC(=O)CSc2nc3c(cc2C#N)CCCCC3)c1 here?
Answer: Its activation is -3.01% (inactive).

Question: Which activation does the source give for O=C(CSc1nnc(-c2ccccc2)c(-c2ccccc2)n1)Nc1ccccc1 here?
Answer: Its activation is 1.51% (inactive).

Question: With C[C@H]1CN([C@@H](C)CO)C(=O)c2cc(NC(=O)Cn3cnnn3)ccc2O[C@@H]1CN(C)CC1CCCCC1 as the molecule, how does the activation read?
Answer: Its activation is 1.73% (inactive).

Question: For CCCC1CCC(c2ccc(OC(=O)c3ccco3)cc2)CC1 (centres undefined), which activation is on record?
Answer: Its activation is -0.337% (inactive).

Question: With CC(=O)c1c(C)nn(CC(O)COc2ccc3cc(Br)ccc3c2)c1C (centres undefined) as the molecule, how does the activation read?
Answer: The activation was -6.98% (inactive).

Question: Which activation does the source give for O=C(Nc1ccc(C(=O)OCc2cccc(C(=O)c3ccccc3)c2)cc1)c1ccccc1 here?
Answer: The activation was -0.837% (inactive).

Question: With O=C(CSc1n[nH]c(-c2ccncc2)n1)Nc1ccccc1F as the molecule, how does the activation read?
Answer: Its activation is 2.95% (inactive).

Question: Which activation does the source give for Cc1ccc(NC(=O)CN2C(=O)/C(=C\c3ccccc3)SC2=S)cc1 here?
Answer: Its activation is 1.06% (inactive).

Question: For COC(=O)C1=C(C)NC2=C(C(=O)CC(C)(C)C2)C1c1ccncc1 (centres undefined), which activation is on record?
Answer: The activation was -0.541% (inactive).

Question: With C[C@@H]1CN([C@@H](C)CO)C(=O)c2cccc(NS(=O)(=O)c3cccs3)c2O[C@@H]1CN(C)CC1CC1 as the molecule, how does the activation read?
Answer: Its activation is 1.15% (inactive).

Question: With C[C@@H]1CN([C@H](C)CO)C(=O)c2cccc(NC(=O)Nc3ccccc3)c2O[C@H]1CN(C)S(C)(=O)=O as the molecule, how does the activation read?
Answer: Its activation is 0.424% (inactive).

Question: For C[C@H]1CN([C@@H](C)CO)C(=O)Cc2cc(NC(=O)Nc3cccc4ccccc34)ccc2O[C@@H]1CN(C)S(=O)(=O)c1cn(C)cn1, which activation is on record?
Answer: Its activation is -0.329% (inactive).

Question: With CC(C)Cc1ccc(/C=C/C(=O)N2CCCC2)cc1 as the molecule, how does the activation read?
Answer: The activation was -1.3% (inactive).

Question: Which activation does the source give for C[C@H]1CN([C@@H](C)CO)C(=O)c2cccc(NC(=O)C3CC3)c2O[C@@H]1CN(C)S(=O)(=O)c1ccc(F)cc1 here?
Answer: The activation was -0.218% (inactive).

Question: For COc1ccc(CN(C)C[C@H]2Oc3c(NS(=O)(=O)c4ccc(C)cc4)cccc3C(=O)N([C@@H](C)CO)C[C@@H]2C)cc1, which activation is on record?
Answer: Its activation is -1.26% (inactive).

Question: For COc1ccc(CN(C)C[C@@H]2Oc3ccc(NS(=O)(=O)c4ccc(F)cc4)cc3C(=O)N([C@@H](C)CO)C[C@@H]2C)cc1, which activation is on record?
Answer: The activation was -1.17% (inactive).

Question: For N#Cc1c(SCC(=O)Nc2ccc(F)cc2Cl)nc2c(c1C(F)(F)F)CCCCC2, which activation is on record?
Answer: Its activation is 0.417% (inactive).

Question: For CC(=O)NCCc1nc2cc(NC(=O)c3ccccc3)ccc2n1C, which activation is on record?
Answer: The activation was 2.35% (inactive).

Question: With C[C@@H]1CN([C@@H](C)CO)C(=O)c2cc(NC(=O)CCCN(C)C)ccc2O[C@@H]1CN(C)Cc1ccncc1 as the molecule, how does the activation read?
Answer: Its activation is 0.414% (inactive).

Question: With CCOc1ccc(NC(=O)C(C)Sc2nnc(C)n2-c2ccccc2)cc1 (centres undefined) as the molecule, how does the activation read?
Answer: Its activation is -0.74% (inactive).

Question: Which activation does the source give for C[C@@H]1CCCCO[C@@H](CN(C)C(=O)NC2CCCCC2)[C@@H](C)CN([C@H](C)CO)C(=O)c2cc(NC(=O)CCC(F)(F)F)ccc2O1 here?
Answer: The activation was -0.155% (inactive).

Question: With COc1cc(OC)cc(C(=O)N2CCN=C2c2ccccc2)c1 as the molecule, how does the activation read?
Answer: The activation was 0.604% (inactive).

Question: For C[C@@H]1CN([C@@H](C)CO)C(=O)c2cc(NC(=O)Cc3ccccc3)ccc2O[C@H]1CN(C)Cc1ccc(Cl)c(Cl)c1, which activation is on record?
Answer: The activation was -0.482% (inactive).

Question: With Cc1ccccc1N=C(N)N=C(N)N as the molecule, how does the activation read?
Answer: Its activation is -0.656% (inactive).

Question: Which activation does the source give for C[C@@H]1CCCCO[C@H](CN(C)C(=O)C2CCCCC2)[C@@H](C)CN([C@H](C)CO)C(=O)c2cc(NC(=O)C3CCCCC3)ccc2O1 here?
Answer: The activation was -3.28% (inactive).

Question: For CC(=O)c1cccc(NC(=O)CN(C)S(=O)(=O)c2ccc3ccccc3c2)c1, which activation is on record?
Answer: The activation was 0.81% (inactive).

Question: Which activation does the source give for COc1ccccc1-n1c(N)cc(=O)nc1SCC(=O)Nc1ccc(Br)cc1 here?
Answer: Its activation is 1.16% (inactive).

Question: With C[C@H](CO)N1C[C@H](C)[C@H](CN(C)S(=O)(=O)c2cccs2)Oc2ccc(NC(=O)Nc3ccccc3)cc2C1=O as the molecule, how does the activation read?
Answer: Its activation is -1.39% (inactive).

Question: For Cc1ccc(-c2noc(CSc3nnc(-c4cccs4)n3C)n2)cc1, which activation is on record?
Answer: Its activation is 0.512% (inactive).

Question: For Cc1ccc(C)c(OCC(=O)Nc2ccccc2C#N)c1, which activation is on record?
Answer: The activation was -3.9% (inactive).

Question: Which activation does the source give for COc1ccc(S(=O)(=O)N(C)C[C@@H]2Oc3ccc(NS(=O)(=O)c4ccc(Cl)cc4)cc3C(=O)N([C@H](C)CO)C[C@H]2C)cc1 here?
Answer: Its activation is -2.88% (inactive).

Question: With O=C(OCC1OC(Oc2ccc(O)cc2COC(=O)C2(O)C(O)CCC(O)C2O)C(O)C(O)C1O)c1ccccc1 (centres undefined) as the molecule, how does the activation read?
Answer: The activation was -1.74% (inactive).

Question: With C[C@@H]1CN([C@@H](C)CO)C(=O)c2cccc(NS(=O)(=O)c3ccc(Cl)cc3)c2O[C@@H]1CN(C)C(=O)Nc1ccccc1 as the molecule, how does the activation read?
Answer: Its activation is -0.568% (inactive).

Question: For C[C@@H]1CN([C@H](C)CO)C(=O)Cc2cc(NC(=O)Cn3cnnn3)ccc2O[C@H]1CN(C)Cc1ccc(Cl)c(Cl)c1, which activation is on record?
Answer: Its activation is 1.08% (inactive).

Question: With C[C@@H]1CN([C@@H](C)CO)C(=O)c2cccc(NS(=O)(=O)c3ccc(F)cc3)c2O[C@@H]1CN(C)Cc1ccc(C(=O)O)cc1 as the molecule, how does the activation read?
Answer: Its activation is 1.83% (inactive).

Question: For C[C@H]1CN([C@@H](C)CO)C(=O)c2cc(NS(=O)(=O)c3cccs3)ccc2O[C@@H]1CN(C)C(=O)Nc1cccc2ccccc12, which activation is on record?
Answer: The activation was -0.392% (inactive).
